From PubChem BioAssay AID1159580 (chemical genetic matrix, 2015)
“And” between values parts separate entries of the source, which are not always exact repeats. Equal values may be shown once. Hit rate of the full screen: of about 5,500 compounds, about 2,000 (36%) were called active. Another 18% or so got no clear call; they are omitted. Rule as the data show it: active = normalized growth mostly below about 0.91 (no sharp cut-off); inconclusive = no clear call, values can overlap the other calls; inactive = mostly above about 0.92. Some of the results follow.

Assay: chemical genetic growth profiling, strain panel (AID 1159580);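 also: tested at 20 µM; growth read once vehicle control cultures reached saturation at 30 °C; 1 = growth at the plate median or of vehicle wells; lower values mean less growth of the strain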
Details: S. cerevisiae deletion strains, growth OD

Measured: normalized growth

O=C(O)c1ccccc1-c1c2cc(Br)c(=O)cc-2oc2[c]([Hg])c(O)c(Br)cc12
active: locus YAL013W, strain DEP1, stronger effect = lower value 0.0843 | locus YBR021W, strain FUR4, stronger effect = lower value 0.61 | locus YBR279W, strain paf1, stronger effect = lower value 0.594 | locus YDL035C, strain GPR1, stronger effect = lower value 0.453 | locus YDL134C, strain PPH21, stronger effect = lower value 0.102 | locus YDL185W, strain tfp1, stronger effect = lower value 0.622 | locus YDL192W, strain arf1, stronger effect = lower value 0.0635 | locus YDR137W, strain rgp1, stronger effect = lower value 1.2 [resistant] | locus YDR150W, strain NUM1, stronger effect = lower value 0.732 | locus YDR162C, strain NBP2, stronger effect = lower value 0.736 | locus YDR318W, strain mcm21, stronger effect = lower value 0.07 | locus YDR388W, stronger effect = lower value 0.0603 | locus YDR502C, strain sam2, stronger effect = lower value 0.814 | locus YER110C, stronger effect = lower value 0.655 | locus YER167W, strain BCK2, stronger effect = lower value 0.0686 | locus YGL078C, strain dbp3, stronger effect = lower value 0.0613 | locus YGL086W, strain mad1, stronger effect = lower value 0.0593 | locus YGL248W, strain PDE1, stronger effect = lower value 0.0521 | locus YGR078C, strain PAC10, stronger effect = lower value 0.369 | locus YGR135W, strain pre9, stronger effect = lower value 0.0708 | locus YGR229C, strain SMI1, stronger effect = lower value 0.106 | locus YGR252W, strain gcn5, stronger effect = lower value 0.178 | locus YHR013C, strain ard1, stronger effect = lower value 0.121 | locus YHR030C, strain SLT2, stronger effect = lower value 0.146 and 0.163 | locus YHR079C, strain IRE1 (second series), stronger effect = lower value 0.884 | locus YHR079C, strain IRE1, stronger effect = lower value 0.406 | locus YHR094C, strain hxt1, stronger effect = lower value 0.0904 | locus YHR200W, strain rpn10, stronger effect = lower value 0.0659 | locus YIL066C, strain RNR3, stronger effect = lower value 0.0637 | locus YIL073C, strain SPO22, stronger effect = lower value 0.127 | locus YIL125W, strain kgd1, stronger effect = lower value 0.0621 | locus YJL168C, strain set2, stronger effect = lower value 0.0944 | locus YJR066W, strain TOR1, stronger effect = lower value 0.439
0.834 (inactive) and 0.144 (active): locus YJL095W, strain BCK1, stronger effect = lower value
inactive: locus YAL021C, strain ccr4, stronger effect = lower value 1.01 | locus YAL026C, strain drs2, stronger effect = lower value 1.04 | locus YAL030W, strain snc1, stronger effect = lower value 1.03 | locus YBL061C, strain skt5, stronger effect = lower value 1.04 | locus YBR009C, strain hhf1, stronger effect = lower value 1.03 | locus YBR023C, strain chs3, stronger effect = lower value 1.04 | locus YBR171W, strain sec66, stronger effect = lower value 1.06 | locus YBR229C, strain ROT2, stronger effect = lower value 0.972 | locus YBR231C, strain swc5, stronger effect = lower value 1.04 | locus YCL011C, strain gbp2, stronger effect = lower value 1.05 | locus YCL016C, strain dcc1, stronger effect = lower value 1.06 | locus YCL029C, strain bik1, stronger effect = lower value 0.996 | locus YCR088W, strain abp1, stronger effect = lower value 1.03 | locus YDL005C, strain med2, stronger effect = lower value 1.02 | locus YDL040C, strain nat1, stronger effect = lower value 1.05 | locus YDL074C, strain BRE1, stronger effect = lower value 0.866 | locus YDL101C, strain DUN1, stronger effect = lower value 0.936 | locus YDR001C, strain nth1, stronger effect = lower value 1.04 | locus YDR069C, strain doa4, stronger effect = lower value 1.02 | locus YDR101C, strain arx1, stronger effect = lower value 1.01 | locus YDR159W, strain sac3, stronger effect = lower value 1.05 | locus YDR195W, strain ref2 0.982 | locus YDR297W, strain sur2, stronger effect = lower value 1.04 | locus YDR334W, strain swr1, stronger effect = lower value 1.03 | locus YDR335W, strain msn5, stronger effect = lower value 1.03 | locus YDR392W, strain spt3, stronger effect = lower value 0.796 | locus YEL003W, strain gim4, stronger effect = lower value 1.02 | locus YEL037C, strain rad23, stronger effect = lower value 1.03 | locus YEL061C, strain CIN8 (second series), stronger effect = lower value 1.05 | locus YEL061C, strain CIN8, stronger effect = lower value 0.984 | locus YER015W, strain faa2, stronger effect = lower value 1.04 | locus YER016W, strain bim1, stronger effect = lower value 1.06 | locus YER111C, strain swi4, stronger effect = lower value 1.03 | locus YER155C, strain BEM2 (second series), stronger effect = lower value 1.03 | locus YER155C, strain BEM2, stronger effect = lower value 1.02 | locus YFR010W, strain ubp6, stronger effect = lower value 1.02 | locus YGL167C, strain pmr1, stronger effect = lower value 1.06 | locus YGL173C, strain kem1, stronger effect = lower value 0.973 | locus YGL227W, strain vid30, stronger effect = lower value 1.05 | locus YGL240W, strain doc1, stronger effect = lower value 1 | locus YGL253W, strain hxk2, stronger effect = lower value 1.02 | locus YHR027C, strain rpn1, stronger effect = lower value 1.01 | locus YHR129C, strain ARP1, stronger effect = lower value 0.939 | locus YHR142W, strain chs7, stronger effect = lower value 0.951 | locus YIR030C, strain dcg1, stronger effect = lower value 1 | locus YJL092W, strain hpr5, stronger effect = lower value 1.04 | locus YJL095W, strain BCK1 (second series), stronger effect = lower value 1.03 | locus YJL115W, strain asf1, stronger effect = lower value 1.03 | locus YJL129C, strain trk1, stronger effect = lower value 1.12 | locus YJL134W, strain LCB3, stronger effect = lower value 1.02 | locus YJL154C, strain vps35, stronger effect = lower value 1.04 | locus YJL164C, strain tpk1, stronger effect = lower value 1.01 | locus YJL166W, strain qcr8, stronger effect = lower value 1.02 | locus YJL187C, strain SWE1 (second series), stronger effect = lower value 0.955 | locus YJL187C, strain SWE1, stronger effect = lower value 1.01 | locus YJR043C, strain POL32, stronger effect = lower value 0.868 | locus YJR075W, strain HOC1, stronger effect = lower value 0.946
